Here are results for 27 compounds from PubChem BioAssay (NCI).

Common to all, as to test: NCI-60 one-dose screen, 48 h (100 = growth as untreated, 0 = no growth, -100 = all killed)
Common to all, as to conditions: 10 µM unless noted

The subject of test [1] is NCI-H23 lung.
Test [2] deals with NCI-H226 lung.
The test system of test [3] is NCI-H322M lung.
Test [4] concerns HOP-62 NSCLC.
Test [5] deals with NCI-H460 lung.
In test [6] the test system is HOP-92 NSCLC.
In test [7] the test system is NCI-H522 lung.
Test [8] deals with A549/ATCC NSCLC.
The subject of test [9] is 786-0 renal.
For test [10], the system named is COLO 205 colon.

The structures appear in SMILES notation. About 83,000 compounds went through this panel and 20% of them were active in at least one assay; those are over-represented in the sample as a whole.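 Testing used 96-well plates and a 48-hour single-concentration exposure. Example: -40 means 40% of the starting cells died.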 Values without a mark were called inactive. Calls of active or inactive are those of the source. Rule for the calls: active = growth percent below 10; inactive = the rest.

In the case of `O=S(=O)(O)CCl`, the growth in [1] was 97.2%; in test [2], 106%; in test [3] it was 105%; in test [4], 112%; in test [5] it was 113%; in test [6], 106%. For the same compound, the growth in test [7] was 77.8%; in [8], 103%; in test [9] it was 99.1%; in test [10], 113%.

In the case of `CC(C)C[C@H](NC(=O)Cn1ccc(NCc2ccccc2)cc1=O)B(O)O`, the growth in test [1] is 31.7%; in test [2], -75% (active); in test [3] it was 91.3%; in [4], 44.9%; in [5], 60.5%; in [6] it was 2.85% (active). Further, the growth was -20.7% (active) in test [7], 40.4% in test [8], 20.6% in [9] and 32% in test [10].

For the compound `O=C(Cc1n[nH]c(=O)c2ccccc12)OCc1c(Cl)cccc1Cl`, the growth in [1] is 103%; in test [2], 77.5%; in test [3], 107%; in [4], 69.1%; in test [5] it was 26.3%; in [6], 88.2%. Further, the growth was 98.9% in [7], 96.4% in test [8], 81.6% in test [9] and 112% in test [10].

As for `Cc1ccc(S(=O)(=O)N2CCC(C(=O)Nc3ccc(F)cc3F)CC2)cc1`, the growth is 95.8% in test [1]; 87.9% in [2]; 112% in [3]; 96.2% in test [4]; 107% in test [5]; 82.2% in [6]. Moreover, the growth was 102% in [7], 91.8% in test [8], 89.9% in test [9] and 99.3% in [10].

With `O=c1oc2cc(OS(=O)(=O)c3ccc(F)cc3)ccc2c2c1CCCCC2`, the growth in test [1] is 66.1%; in test [2], 55.1%; in test [3], 90.4%; in [4], 96.4%; in test [5], 65.5%; in [6], 60%. Further, the growth in test [7] is 49.8%; in [8] it was 55.9%; in test [9], 76.2%; in test [10], 24.4%.

For `N=C(N)c1ccc(-c2ccc(-c3ccc(Cl)cc3)o2)nc1`, the growth in [1] is -81.9% (active); in [2], -68.2% (active); in test [3], -94.5% (active); in [4], -85.5% (active); in test [5] it was -91.6% (active); in test [6], -87.7% (active). Also, the growth in test [7] is -78.9% (active); in [8], -82.8% (active); in [9], -85.1% (active); in test [10], -87.5% (active).

Regarding `COC1=CC(c2ccc[nH]2)=N/C1=C\c1[nH]c(C)c(C(=O)CCCCC(=O)NCc2ccccc2)c1C`, the growth in test [1] is 31.6%; in test [2] it was 28.6%; in [3], 77%; in test [4], 57.1%; in [5], 1.07% (active); in test [6] it was -55.5% (active). For the same compound, the growth in test [7] was -33.5% (active); in test [8], 1.81% (active); in test [9] it was 18.9%; in test [10] it was 55.2%.

On to `COc1cc(OC)c(C(=O)/C=C/c2ccc(C#N)cc2)c(OC)c1`, for which the growth was 20.1% in [1]; 28.9% in [2]; 17.3% in test [3]; 13.6% in [4]; -3.34% (active) in test [5]; 12.8% in test [6]. Further, the growth is -5.25% (active) in test [7], 7.11% (active) in test [8], 10.6% in test [9] and 9.97% (active) in test [10].

Take `CCSc1nnc(Nc2ccc(C(C)C)cc2)s1`: the growth in [1] is 79.3%; in [2], 75%; in test [3] it was 97.6%; in [4], 91.5%; in test [5], 97.5%; in [6], 92.7%. The growth in test [7] is 87.2%; in [8], 86.5%; in test [9], 86%; in test [10] it was 86.9%.

Take `CC(=O)Nc1ccc2c(c1)/C(=C\C=C/c1ccc([N+](C)(C)C)cc1)c1ccccc1-2`: the growth is 54.5% in test [1]; 57.9% in test [2]; 50.1% in test [3]; 18.4% in test [4]; 73.4% in [5]; 52% in test [6]. Moreover, the growth was 18.1% in test [7], 43.2% in test [8], 55.4% in [9] and 58.1% in test [10].

For the compound `COc1cccc(/C=C2\SC(N3CCN(c4ccccn4)CC3)=NC2=O)c1`, the growth in test [1] was 95.5%; in test [2], 108%; in test [3], 88.8%; in [4], 93.6%; in test [5], 107%; in [6], 92.7%. Besides, the growth in test [7] was 71.6%; in [8], 94.5%; in test [9] it was 108%; in [10] it was 119%.

In the case of `O=C1CCC/C=C\C[C@H]2C=CC(=O)/C2=C/C[C@H](C/C=C\CC(F)(F)F)O1`, the growth was -8.61% (active) in test [1]; 8.07% (active) in [2]; 17.5% in test [3]; -11.7% (active) in test [4]; -30.5% (active) in test [5]; -24.4% (active) in [6]. The growth in test [7] is -50.8% (active); in test [8] it was 1.72% (active); in test [9], -73.9% (active); in test [10], -44.4% (active).

`COC12CC(=O)C(C(C)=O)=C(O)C1(C)c1c(O)c(C)c(O)c(C(C)=O)c1O2` (stereo not given): the growth in test [1] is 50.5%; in test [2], 81.2%; in [3], 71.4%; in [4], 86%; in [5] it was 55.1%; in test [6] it was 46%. The growth was 70.1% in test [7], 64.8% in [8], 60.8% in test [9] and 99.8% in [10].

For the compound `O=C(CNc1ccc(Cl)cc1)Nc1ccc(-c2nc3ccccc3s2)cc1`, the growth is 39.1% in test [1]; 58.1% in test [2]; 80.3% in [3]; 116% in [4]; 87.1% in test [5]; 97.8% in [6]. Further, the growth in test [7] was -94.5% (active); in test [8] it was 89%; in [9], 27%; in [10], 47%.

Turning to `Nc1c(C(=O)c2ccc(F)cc2)sc2nc3c(cc12)CCCC3`, the growth is 77.9% in test [1]; 85.4% in [2]; 81.3% in test [3]; 91.1% in test [4]; 90.3% in test [5]; 61.3% in [6]. Further, the growth is -2.9% (active) in test [7], 70.9% in [8], 85.3% in [9] and 84.8% in test [10].

In the case of `CCOC(=O)c1ccccc1NC(c1ccccc1)c1ccc2cccnc2c1O` (stereo not given), the growth in test [1] was 30.3%; in test [2], 7.15% (active); in [3], 42.5%; in [4], 16.4%; in test [5] it was 6.16% (active); in [6] it was 16.5%. Further, the growth is -1.69% (active) in test [7], 21.6% in test [8], 1.44% (active) in test [9] and 16.3% in [10].

As for `CCn1cc(C2NC(=O)c3cc(F)ccc3N2)c2cccc(Cl)c21` (stereo not given), the growth was 30.8% in test [1]; 49.5% in test [2]; 45.5% in [3]; 28.5% in test [4]; 6.22% (active) in [5]; 72% in [6]. Also, the growth in test [7] was -22.1% (active); in [8], 3.82% (active); in test [9], 42.3%; in test [10], -11.5% (active).

Consider `O=C(Nc1ccc(F)c(Cl)c1)c1n[nH]c(=O)c2ccccc12`, for which the growth in [1] was 106%; in test [2], 97.2%; in test [3], 113%; in test [4] it was 102%; in test [5] it was 107%; in [6], 96.9%. Besides, the growth was 99.6% in test [7], 91.8% in [8], 115% in [9] and 105% in test [10].

Turning to `Cc1ccc(S(=O)(=O)OCC(=O)Nc2ccc(C(=O)O)c(O)c2)cc1`, the growth in [1] is 131%; in [2], 126%; in test [3], 104%; in test [4], 100%; in test [5] it was 103%; in test [6] it was -60.6% (active). Moreover, the growth is 93.8% in [7], 101% in test [8], 108% in test [9] and 131% in [10].

With `Nc1c(C(=O)Nc2ccccc2)sc2nc3c(cc12)CCCCC3`, the growth in [1] was 36.6%; in [2], 27.3%; in test [3], 21.3%; in test [4], 7.61% (active); in [5] it was 6.63% (active); in [6] it was -4.43% (active). Also, the growth in test [7] is 30.2%; in [8], 18.4%; in test [9] it was 15.7%; in [10], 9.29% (active).

For the compound `COc1cc(CCn2nnc3c(NCCCCO)ncnc32)cc(OC)c1`, the growth in test [1] was 94.5%; in test [2], 99.3%; in test [3] it was 99.3%; in test [4], 113%; in test [5], 105%; in test [6] it was 83.8%. The growth in [7] was 111%; in test [8], 101%; in [9], 105%; in [10], 109%.

On to `CC(C)(C)c1cn2cccc(C(=O)N3CCN(CC(=O)Nc4ccc(Cl)cc4C(=O)c4ccccc4Cl)CC3)c2n1`, for which the growth in [1] was 60.6%; in test [2], 71.6%; in [3], 94.6%; in test [4], 84.7%; in test [5], 49.8%; in [6], -30% (active). For the same compound, the growth in test [7] is 54.9%; in [8] it was 27.6%; in test [9] it was 55.3%; in test [10], 54.2%.

`O=C(/C=C/CN1CCOCC1)Nc1cc2c(Nc3ccc(F)c(Cl)c3F)ncnc2cc1OCCOC(F)F`: the growth in [1] is 69.2%; in [2], 70%; in test [3], 8.76% (active); in test [4], 51.2%; in [5], 49.4%; in test [6], -8.94% (active). Besides, the growth in test [7] is 8.53% (active); in test [8] it was 40.5%; in test [9] it was 38.9%; in [10] it was 71.9%.

For the compound `O=S(=O)(NCCCNc1nccc(-c2c(-c3ccc(F)c(O)c3)nc3sccn23)n1)c1ccc(Cl)cc1`, the growth in [1] was 80%; in test [2], 104%; in test [3], 98.6%; in test [4], 96.6%; in [5], 86.3%; in test [6], 74.3%. The growth in test [7] was 57.5%; in test [8], 76.9%; in test [9] it was 110%; in [10], 42.6%.

Consider `Cc1ccc(C(=O)c2sc3nc4c(cc3c2N)CCCC4)c(C)c1`, for which the growth in test [1] is 35.1%; in test [2] it was 60.1%; in test [3] it was 29.5%; in [4], 39.6%; in test [5], 14%; in test [6], 27.4%. Moreover, the growth in test [7] is -0.883% (active); in test [8] it was 19.2%; in test [9] it was 35.2%; in [10] it was 3.68% (active).

For `NC(C(=O)O)C(O)c1ccc(OCc2ccccc2)c(OCc2ccccc2)c1` (stereo not given), the growth was 96.3% in test [1]; 99.2% in [2]; 109% in test [3]; 88.7% in test [4]; 108% in test [5]; 73.8% in test [6]. Also, the growth in test [7] is 93.5%; in [8], 93.4%; in [9], 98.7%; in test [10], 106%.

For the compound `Nc1ccccc1C#C/C=C\C#Cc1cccc(O)c1`, the growth in test [1] was 97.3%; in test [2], 95.4%; in test [3], 93.6%; in test [4], 40.2%; in test [5], 34.7%; in [6] it was -30.1% (active). For the same compound, the growth in test [7] was 52.9%; in [8] it was 64.5%; in test [9] it was 61.5%; in test [10] it was 81.2%.
